Among the data in PubChem BioAssay (EPA / NIEHS) are outcome and AC50 values, retold here.

SMILES strings stand for the structures. The source made the active and inactive calls. The calls were made as follows: active = hit-call score of the fitted dose curve at least 0.9, where 1 is the maximum; inactive = score below 0.9.

The experiment in a line: CCTE_Shafer_MEA_acute_cross_correlation_area: CCTE's Neural Acute Assay for Area of Cross Correlation, Shafer Lab (AID 2284024).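 Also: curves fitted for loss of cross-correlation area so actives lower synchrony.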 How it is done: CCTE_Shafer_MEA_acute assay is conducted using Axion Biosystems 48 well microelectrode array (MEA) plates and Maestro recording system. Each well of the MEA plate contains a grid of 16 microelectrodes embedded in the culture surface. Electrically active cells, such as neurons, can be cultured over the electrodes, and electrical activity in these cells can be recorded extracellularly. The spontaneous firing of neurons is captured from each electrode on a microsecond timescale providing both temporally and spatially precise data. […] The CCTE_Shafer_MEA_acute assay uses primary cultures of rat cortical neurons. As these cultures mature over time, neural networks develop functional activity and form cohesive networks in which electrical activity can be highly coordinated. Baseline 40-minute recordings are made on days post-plating 13 or 15, followed by a secondary 40-minute recording after chemical exposure.CCTE_Shafer_MEA_acute_cross_correlation_area is a component of the CCTE_Shafer_MEA_acute assay. It measures the area under the well-wide pooled inter-electrode cross-correlation of action potential firing (not normalized to auto-correlations) within a window centered around 0 for the phase lag during a recording in a microelectrode array (MEA) using Axion Biosystems Maestro 768 channel amplifier with the AxIS adaptive spike detector. The recordings before and after chemical treatment are used to calculate a percent change in the cross correlation area in each well.Data from the assay component CCTE_Shafer_MEA_acute_cross_correlation_area was analyzed into 1 assay endpoint. This assay endpoint, CCTE_Shafer_MEA_acute_cross_correlation_area, was analyzed in the negative analysis fitting direction relative to DMSO as the negative control and baseline of activity. Using a type of functional reporter, gain or loss-of-signal activity can be used to understand electrical activity.
Spontaneous activity in the cortical cultures was recorded using an Axion Biosystems Maestro 768 channel amplifier and Axion Integrated Studios (AxIS) v1.8 (or later) software. The amplifier recorded from all channels simultaneously (gain = 1200 x; sampling rate = 12.5 kHz/channel): raw signals were filtered with a Butterworth band-pass filter (300-5000 Hz), which filters out slower local field potentials leaving only fast potentials, i.e., "spikes", arising from extracellular currents associated with action potentials (Pine 2006; Wheeler and Nam 2011). On-line spike detection of filtered signals was conducted with the AxIS adaptive spike detector, using a threshold of 8x the root mean squared (rms) noise on each channel. Any electrodes with rms noise levels greater than 5 uV were grounded (e.g., no data were recorded). Once grounded, an electrode was grounded for the duration of the experiment. All recordings were conducted at 37 C. Wells were deemed usable if on the day of the exposure >/= 10 electrodes were active (defined as >/= 5 spikes/min). On DIV 13 or 15, a minimum of three wells from one cortical culture preparation were treated with each compound (0.03-40 uM). Prior to recording baseline activity, each mwMEA plate was placed in the Maestro at 37 C and allowed to sit for 20 min while firing rates stabilized. Baseline activity (40 min) was recorded before the addition of each compound. An additional 40 min of spontaneous activity was recorded in the presence of each compound. Changes in network parameters relative to baseline were assessed following compound treatment.
As for `CCOc1cc(C(C)(C)C)ccc1C1COC(c2c(F)cccc2F)=N1` (stereo unspecified), the compound was classed as inactive. Still for that read-out and setting: then `Cc1nc(N(C)C)nc(OC(=O)N(C)C)c1C`, with “inactive”; and `CC1(C)CCC(=Cc2ccc(Cl)cc2)C1(O)Cn1cncn1` (stereo unspecified), with “inactive”; and `OC(c1ccc(Cl)cc1)(c1ccc(Cl)cc1)C(Cl)(Cl)Cl`, with “inactive”. Same read-out and setting: then `Nc1c(Cl)c(F)nc(OCC(=O)O)c1Cl`, with “inactive”; and `N#Cc1c[nH]cc1-c1cccc2c1OC(F)(F)O2`, with “inactive”; and `CCOc1nc(F)cc2nc(S(=O)(=O)Nc3c(Cl)cccc3Cl)nn12`, with “inactive”. Consider `CCOC(=O)C(C)OC(=O)c1cc(Oc2ccc(C(F)(F)F)cc2Cl)ccc1[N+](=O)[O-]` (stereo unspecified), for which the compound was called inactive. Still for that read-out and setting: to `COC(=O)N(C(=O)N1CO[C@@]2(C(=O)OC)Cc3cc(Cl)ccc3C2=N1)c1ccc(OC(F)(F)F)cc1` belongs “inactive”. The same measure, in the same setting: then `CCCC(=NOCC)C1=C(O)CC(CC(C)SCC)CC1=O` (stereo unspecified), with “inactive”.

Regarding `CC(C)N1C(=O)N(c2ccccc2)CSC1=NC(C)(C)C`, the call was inactive. Still for that read-out and setting: to `CC(C)=CC1C(C(=O)OCc2coc(Cc3ccccc3)c2)C1(C)C` (stereo unspecified) belongs “inactive”; to `Cc1ccc(N=CN(C)C=Nc2ccc(C)cc2C)c(C)c1`, “inactive”. As for `COP(=S)(OC)SCn1nnc2ccccc2c1=O`, the compound was classed as inactive. On the same count and under the same terms, then `CO/N=C(/C1=NOCCO1)c1ccccc1Oc1ncnc(Oc2ccccc2Cl)c1F`, with “inactive”. Take `CC(C)C1(C)N=C(c2ncccc2C(=O)O)NC1=O` (stereo unspecified): the compound was called inactive. On the same count and under the same terms, then `N#CN=C1SCCN1Cc1ccc(Cl)nc1`, with “inactive”; and `O=C(Nc1ccccc1-c1ccc(Cl)cc1)c1cccnc1Cl`, with “inactive”.

For the compound `C=C(C)CN(CC)c1c([N+](=O)[O-])cc(C(F)(F)F)cc1[N+](=O)[O-]`, the result was inactive. As to `COCC(=O)N(c1c(C)cccc1C)C(C)C(=O)OC` (stereo unspecified), the result was inactive. By AC50 is commonly meant the concentration at which the activity in the assay is half-maximal. Take `CC1(C)C(C(=O)OC(C#N)c2cccc(Oc3ccccc3)c2)C1(C)C` (stereo unspecified): the AC50 was 645 nM (active).

For the compound `Cc1c(COC(=O)[C@@H]2[C@H](/C=C(\Cl)C(F)(F)F)C2(C)C)cccc1-c1ccccc1`, the compound was called inactive. As to `Clc1nc(Cl)nc(Nc2ccccc2Cl)n1`, the call was inactive.

In the case of `CC1(C)C(C=C(Cl)Cl)C1C(=O)OC(C#N)c1cccc(Oc2ccccc2)c1` (stereo unspecified), the result was inactive. The same measure, in the same setting: to `CCCCC(O)(Cn1cncn1)c1ccc(Cl)cc1Cl` (stereo unspecified) belongs “inactive”.

`CN/C(=N\[N+](=O)[O-])NCc1cnc(Cl)s1`: the AC50 was 160 nM (active). On to `CC(C)N1C(=O)c2ccccc2NS1(=O)=O`, for which the result was inactive. Same read-out and setting: then `CCOP(=O)(OCC)Oc1nc(Cl)c(Cl)cc1Cl`, with “inactive”. The same measure, in the same setting: then `CNC(=O)Oc1cccc2ccccc12`, with “inactive”. The same measure, in the same setting: then `CCCN(CC)CC1COC2(CCC(C(C)(C)C)CC2)O1` (stereo unspecified), with “inactive”; and `Cn1c(-c2ccccc2)cc(-c2ccccc2)[n+]1C`, with “inactive”.
